In PubChem BioAssay:

Assay: JC-1 mitochondrial signal, unstimulated myeloma cells – cell-based, JC-1 fluorescence, RPMI8226, 24 h, 100 nL compound, profiling panel (AID 1169); further: test concentration not given here
Details: JC-1 mitochondrial potential fluorescence, higher = more signal

Row | Compound | z-score
1 | COC(=O)Cn1c(C(=O)N2CCCC2)cc2c1C[C@H]1CN(C(=O)c3ccccc3)[C@@](Cc3ccccc3)(C(=O)OC)[C@@H]21 | -0.0618
2 | O=C1C[C@@](C(=O)NCCN2CCOCC2)(c2ccc([N+](=O)[O-])cc2)[C@@H](c2ccc(CO)cc2)N1C1CCCCC1 | 0.36
3 | CC(=O)NCCCC[C@@H]1NC(=O)[C@H]2C[C@@H](C(=O)NCCCCCCN(C)C)[C@@H](c3cccc(OCCO)c3)N2C1=O | -0.125
4 | CC(C)(C)OC(=O)CC[C@]1(C(=O)N2CCCCC2)N=C(c2ccc(OCCCO)cc2)O[C@H]1c1ccccc1 | -0.123
5 | CC(=O)NCCCC[C@@H]1NC(=O)[C@H]2C[C@@H](C(=O)NCCCCCCN(C)C)[C@@H](c3ccc(O)cc3)N2C1=O | 0.669
6 | O=C1C2C=CC(C(O)Cc3ccccc3)N(Nc3ccc([N+](=O)[O-])cc3)C2C(=O)N1c1ccccc1 (stereo unspecified) | 0.517
7 | C=C(COC)C(=O)CC[C@H](OC(=O)c1ccccc1-c1ccccc1C(=O)O)c1cccc(OCCO)c1 | 0.231
8 | C=CC[C@@]1(C(=O)NCC(O)CO)N=C(c2ccc(OCCCO)cc2)O[C@@H]1c1ccccc1CN=[N+]=[N-] (stereo partly specified) | -0.153
9 | O=C(CS)NCCCCCCNC(=O)[C@@H]1C[C@@H]2C(=O)N[C@@H](Cc3ccccc3)C(=O)N2[C@@H]1c1ccc(O)cc1 | -0.208
10 | C=CC[C@]1(C(=O)N2CCCCC2)N=C(c2ccc(OCCCO)cc2)O[C@H]1c1ccccc1N=[N+]=[N-] | -1.17
11 | COC(=O)[C@@]1(Cc2ccc(OC)cc2)[C@H]2c3cc(C(=O)N(C)C)n(Cc4ccc(C)c(F)c4F)c3C[C@H]2CN1C(=O)c1ccccc1 | 0.817
12 | [N-]=[N+]=NCc1ccccc1C[C@]1(C(=O)N2CCCCC2)N=C(c2ccc(OCCCO)cc2)O[C@H]1c1ccccc1CN=[N+]=[N-] | -1.19
13 | CC(C)[Si](OCC[C@H]1O[C@]2(C(=O)N(Cc3ccccc3)c3ccccc32)[C@@H](C)[C@@H]1[Si](C)(C)O)(C(C)C)C(C)C | -0.82
14 | C=CCC(OC(C)=O)[C@@H]1[C@@H](N(Cc2ccc(-c3cccc(C(F)(F)F)c3)o2)C(=O)Cc2ccc(F)cc2)c2cc(OCCCO)ccc2N1C(=O)c1ccc(-c2ccccc2)cc1 (stereo partly specified) | -0.582
15 | C=C[C@H](OC)[C@@H](OC(=O)Nc1ccc(SC)cc1)c1ccc(O)c(F)c1 | -1.09
16 | O=C1O[C@H](c2ccccc2)[C@H](c2ccccc2)N2[C@H]1[C@@H](C(=O)NC[C@H](O)c1ccccc1)[C@]1(C(=O)Nc3ccc(C#CC4(O)CCCCCC4)cc31)[C@H]2c1ccc(OCCO)cc1 | -0.842
17 | CC(C)C[C@@H]1NC(=O)[C@H](CC(C)C)NC(=O)[C@@]23C(=O)N[C@@H](Cc4ccccc4)C2[C@H](C)[C@@]2(C)O[C@H]2C3/C=C/CC/C=C/CNC1=O (stereo partly specified) | -0.366
18 | O=C1NC(=O)C2C1C=CC(C(O)C=Cc1ccc([N+](=O)[O-])cc1)N2Nc1ccccn1 (stereo unspecified) | 0.412

Row | Compound | z-score
19 | NC(=O)NCC#Cc1ccc2c(c1)[C@]1(C(=O)N2)[C@H](C(N)=O)[C@H]2C(=O)O[C@H](c3ccccc3)[C@H](c3ccccc3)N2[C@@H]1c1ccccc1OCCO | -1.05
20 | CCOC(=O)C[C@H]1[C@H](OC(=O)c2cc3ccccc3oc2=O)[C@@H](NC(=O)C2CCCCC2)c2cc(OCCCO)ccc2N1C(=O)c1ccc2ccccc2n1 | 0.322
21 | COc1cc2c(cc1OC)CN(C(=O)[C@H]1[C@@H]3C(=O)O[C@@H](c4ccccc4)[C@@H](c4ccccc4)N3[C@@H](c3ccc(O)cc3)[C@]13C(=O)Nc1ccc(C#CC4(O)CCCCCC4)cc13)CC2 | -0.34
22 | O=C1OCCC/C=C\[C@H]2OC34C=CCN(CCN5CCOCC5)C(=O)[C@H]3N(CCCCCO)C(=O)[C@@H]4C12 (stereo partly specified) | 0.329
23 | C[N+](C)(C)CCCCNC(=O)[C@H]1C[C@H]2C(=O)NCC(=O)N2[C@H]1c1cccc(OCCO)c1 | -0.074
24 | O=C1C[C@@](C(=O)NC2CC2)(c2ccc([N+](=O)[O-])cc2)[C@@H](c2ccc(CO)cc2I)N1CC12CC3CC(CC(C3)C1)C2 | -1.02
25 | C=C(CCCC)/C(=C/C[C@@H](OC(=O)c1ccncc1)c1cccc(OCCO)c1)c1cc(C(=O)OC)ccc1OC | 0.0948
26 | Cc1ccc(S[C@]2(C(=O)NCCCN(C)C)CC(=O)N(Cc3ccccc3)[C@@H]2c2ccc(CO)cc2I)cc1 | -0.643
27 | O=C1O[C@H](c2ccccc2)[C@H](c2ccccc2)N2[C@H]1[C@@H](C(=O)Nc1nc3ccccc3s1)[C@]1(C(=O)Nc3ccc(C#CC4(O)CCCCCC4)cc31)[C@H]2c1ccc(O)cc1 | -1.14
28 | O=C(NCc1ccccc1)[C@@]1(Cc2ccccc2)COC(c2ccc(OCCCO)cc2)=N1 | -1.06
29 | C=C(CCCC)/C(=C/C[C@@H](OC(=O)c1ccncc1)c1ccc(CO)o1)c1cnc2ccccc2c1 | -0.287
30 | O=C1C2C=CC(C(O)C#Cc3ccccc3)N(Nc3ccccc3)C2C(=O)N1c1ccccc1 (stereo unspecified) | -0.449
31 | CCCC=C(CCC)[C@@H](NC(=O)c1ccc(C(F)(F)F)cc1)c1ccccc1 | -0.601
32 | COc1ccc(NN2C(C(O)c3cc(OC)c(OC)c(OC)c3)C=CC3C(=O)N(C4CCCCC4)C(=O)C32)cc1 (stereo unspecified) | 0.00692
33 | C#CCCCON=C1C[C@@H](O)[C@@H](O)[C@@H]2[C@@H]3C(=O)N(Cc4ccc5c(c4)OCO5)C(=O)[C@@H]3CC[C@@H]12 | 0.412
34 | COC(=O)C1=CC(c2ccc(CO)cc2)=CC(c2cccs2)N(Cc2cccc(OC(F)(F)F)c2)C=C1C(=O)OC (stereo unspecified) | -0.838
35 | O=C1O[C@H](c2ccccc2)[C@H](c2ccccc2)N2[C@H]1[C@@H](C(=O)NC[C@H](O)c1ccccc1)[C@]1(C(=O)Nc3ccc(C#CC4=CCCCC4)cc31)[C@H]2c1ccc(OCCO)cc1 | -1.34
36 | CC[C@H]1C2=C3C(CC[C@H]4C(OC)OC[C@](C)([C@@H]34)N(C(=O)OC(C)(C)C)C2)C(CO)C1CO (stereo partly specified) | -0.38
